Experimental findings from publication PMC7862700, “An all-to-all approach to the identification of sequence-specific readers for epigenetic DNA modifications on cytosine” are described below.

Holding throughout (test): DAPPL (digital affinity profiling via proximity ligation, sequencing); 10 mM Tris-HCl pH 7.5, 50 mM NaCl, 1 mM DTT, 4% glycerol, room temperature, 30 min; GST-TFs on glutathione beads, 16-mer random dsDNA library, 0.1% formaldehyde crosslink after washing; high values mean tight binding
The target in one assay is T1, FLI1 (Homo sapiens, UniProt Q01543 1-452).
T1 sequence: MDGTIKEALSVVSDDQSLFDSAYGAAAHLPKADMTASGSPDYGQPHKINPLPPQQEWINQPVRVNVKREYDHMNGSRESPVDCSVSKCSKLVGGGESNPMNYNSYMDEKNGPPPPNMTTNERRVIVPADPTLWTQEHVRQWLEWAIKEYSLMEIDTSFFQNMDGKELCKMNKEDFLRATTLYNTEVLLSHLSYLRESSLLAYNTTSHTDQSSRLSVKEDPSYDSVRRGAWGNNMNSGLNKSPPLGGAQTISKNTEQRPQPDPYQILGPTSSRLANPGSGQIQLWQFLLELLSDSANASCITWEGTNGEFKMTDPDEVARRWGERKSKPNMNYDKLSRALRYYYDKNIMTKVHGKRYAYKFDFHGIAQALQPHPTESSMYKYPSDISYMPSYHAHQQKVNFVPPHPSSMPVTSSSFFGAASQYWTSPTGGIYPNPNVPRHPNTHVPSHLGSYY
The settings on record: protein: recombinant; tags: N-terminal GST; dsDNA, one strand shown. Summed up: (§1)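 Binding signal is defined as a hexamer's read frequency for one factor over its frequency for the tag-only sample. To obtain reads, GST-fused human transcription factors were expressed in yeast, captured on glutathione beads, barcoded with DNA and pooled with that sample. Pools met 200 nmole of a 16-mer random double-stranded DNA library in Tris/NaCl/DTT/glycerol buffer for 30 min at room temperature before washing, 0.1% formaldehyde crosslinking, proximity ligation (BsaI/T4 ligase, 1 h, 37 °C), PCR and Illumina NextSeq500 sequencing.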

The next assay addresses T2, ELK3 (Homo sapiens, UniProt P41970 1-407).
T2 sequence: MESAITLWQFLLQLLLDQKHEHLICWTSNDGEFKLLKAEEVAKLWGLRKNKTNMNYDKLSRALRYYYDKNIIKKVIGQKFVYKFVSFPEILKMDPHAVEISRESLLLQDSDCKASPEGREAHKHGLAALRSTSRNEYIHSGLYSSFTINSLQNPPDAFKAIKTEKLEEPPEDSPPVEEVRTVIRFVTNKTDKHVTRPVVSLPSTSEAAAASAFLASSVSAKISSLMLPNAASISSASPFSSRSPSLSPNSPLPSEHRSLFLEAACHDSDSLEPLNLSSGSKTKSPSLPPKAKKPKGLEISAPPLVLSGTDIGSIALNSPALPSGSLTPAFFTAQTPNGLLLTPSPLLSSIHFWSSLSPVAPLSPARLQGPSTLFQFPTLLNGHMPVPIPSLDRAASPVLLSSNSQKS
Particulars: protein: recombinant; tags: N-terminal GST; dsDNA, one strand shown. The essentials:
as §1

The target in the next assay is T3, ELF3 (Homo sapiens, UniProt P78545 1-371).
T3 sequence: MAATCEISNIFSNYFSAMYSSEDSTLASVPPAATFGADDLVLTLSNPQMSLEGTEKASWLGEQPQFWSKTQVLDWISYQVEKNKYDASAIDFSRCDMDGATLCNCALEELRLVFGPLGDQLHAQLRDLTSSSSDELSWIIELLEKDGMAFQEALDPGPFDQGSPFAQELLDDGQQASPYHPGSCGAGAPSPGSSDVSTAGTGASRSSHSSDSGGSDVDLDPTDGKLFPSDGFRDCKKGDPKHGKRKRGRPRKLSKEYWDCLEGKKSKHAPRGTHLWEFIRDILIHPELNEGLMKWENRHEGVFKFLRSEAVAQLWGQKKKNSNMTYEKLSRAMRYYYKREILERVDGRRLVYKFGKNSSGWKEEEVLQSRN
Particulars: protein: recombinant; tags: N-terminal GST; dsDNA, one strand shown. The essentials: as §1

A further assay concerns the target CRX (Homo sapiens, UniProt O43186 1-299). Particulars: protein: recombinant; tags: N-terminal GST; dsDNA, one strand shown. Summed up: as §1
For another assay, the target named is T4, ELF5 (Homo sapiens, UniProt Q9UKW6-2 1-255).
T4 sequence: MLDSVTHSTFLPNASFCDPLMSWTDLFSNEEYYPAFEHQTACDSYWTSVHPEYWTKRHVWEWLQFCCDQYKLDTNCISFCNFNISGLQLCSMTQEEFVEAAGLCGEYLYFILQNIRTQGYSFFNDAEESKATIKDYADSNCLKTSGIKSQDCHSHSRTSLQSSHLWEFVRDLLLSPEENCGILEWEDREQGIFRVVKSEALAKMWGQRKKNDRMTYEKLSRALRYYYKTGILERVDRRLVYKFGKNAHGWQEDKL
Particulars: protein: recombinant; tags: N-terminal GST; dsDNA, one strand shown. Summed up:
as §1

A further assay has as its target HSF1 (Homo sapiens, UniProt Q00613 1-529). The settings on record: protein: recombinant; tags: N-terminal GST; chain copies: 3; dsDNA, one strand shown. Summed up: as §1
The next assay concerns the target T5, SPIC (Homo sapiens, UniProt Q8N5J4 1-248).
T5 sequence: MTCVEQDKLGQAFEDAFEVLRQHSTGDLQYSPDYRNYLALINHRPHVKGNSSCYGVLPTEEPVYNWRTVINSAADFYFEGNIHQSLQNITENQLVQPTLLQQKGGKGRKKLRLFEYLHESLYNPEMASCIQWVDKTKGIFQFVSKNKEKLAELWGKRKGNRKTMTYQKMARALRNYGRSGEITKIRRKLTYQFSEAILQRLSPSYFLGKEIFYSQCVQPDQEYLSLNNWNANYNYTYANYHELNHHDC
Particulars: protein: recombinant; tags: N-terminal GST; dsDNA, one strand shown. Summed up:
as §1

Chain of HSF1 (Q00613 whole entry): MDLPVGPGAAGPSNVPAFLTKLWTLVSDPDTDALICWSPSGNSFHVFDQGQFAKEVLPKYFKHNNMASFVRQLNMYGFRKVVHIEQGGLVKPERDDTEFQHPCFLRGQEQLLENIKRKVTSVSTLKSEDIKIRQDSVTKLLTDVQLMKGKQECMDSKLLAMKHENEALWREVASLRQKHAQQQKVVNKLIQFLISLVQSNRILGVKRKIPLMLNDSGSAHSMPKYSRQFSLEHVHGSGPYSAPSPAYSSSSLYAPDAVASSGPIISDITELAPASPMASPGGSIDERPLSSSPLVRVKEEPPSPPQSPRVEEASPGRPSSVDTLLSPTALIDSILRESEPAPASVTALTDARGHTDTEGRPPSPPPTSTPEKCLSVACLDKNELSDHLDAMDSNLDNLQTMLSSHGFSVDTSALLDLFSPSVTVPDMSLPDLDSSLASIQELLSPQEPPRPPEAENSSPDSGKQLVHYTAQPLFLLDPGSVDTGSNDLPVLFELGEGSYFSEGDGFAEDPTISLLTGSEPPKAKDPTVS
Chain of CRX (O43186 whole entry): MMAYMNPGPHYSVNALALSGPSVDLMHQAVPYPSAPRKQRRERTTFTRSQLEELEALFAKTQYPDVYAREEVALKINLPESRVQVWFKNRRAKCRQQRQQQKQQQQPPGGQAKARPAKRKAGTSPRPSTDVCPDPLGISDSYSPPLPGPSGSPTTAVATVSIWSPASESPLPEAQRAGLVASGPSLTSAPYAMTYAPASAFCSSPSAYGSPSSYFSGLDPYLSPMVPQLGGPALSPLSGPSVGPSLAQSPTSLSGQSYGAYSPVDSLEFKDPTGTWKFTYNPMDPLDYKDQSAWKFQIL

AACCGC: the binding signal with FLI1 is 1.15 fold enrichment (6-mer frequency, TF over GST control); in the assay with ELK3, 1.07 fold enrichment (6-mer frequency, TF over GST control); with ELF3, 1.1 fold enrichment (6-mer frequency, TF over GST control); with CRX, 1.02 fold enrichment (6-mer frequency, TF over GST control); with ELF5, 1 fold enrichment (6-mer frequency, TF over GST control).
With GGCTAC, the binding signal with FLI1 is 1.17 fold enrichment (6-mer frequency, TF over GST control); with ELK3, 1.19 fold enrichment (6-mer frequency, TF over GST control); in the assay with ELF3, 1.18 fold enrichment (6-mer frequency, TF over GST control); with ELF5 it was 1.16 fold enrichment (6-mer frequency, TF over GST control).
Take GGTACA: the binding signal in the assay with FLI1 was 1.03 fold enrichment (6-mer frequency, TF over GST control); in the assay with ELF5, 1 fold enrichment (6-mer frequency, TF over GST control).
For the sequence CGCCGG, the binding signal with FLI1 is 1.01 fold enrichment (6-mer frequency, TF over GST control); with ELK3, 1.08 fold enrichment (6-mer frequency, TF over GST control); in the assay with ELF3, 1.13 fold enrichment (6-mer frequency, TF over GST control); with ELF5, 1.02 fold enrichment (6-mer frequency, TF over GST control).
As for GGTGGT, the binding signal with FLI1 is 1.05 fold enrichment (6-mer frequency, TF over GST control); with ELK3 it was 1.03 fold enrichment (6-mer frequency, TF over GST control).
In the case of CGCGTA, the binding signal in the assay with FLI1 was 1.07 fold enrichment (6-mer frequency, TF over GST control).
As to TGGCTG, the binding signal is 1.11 fold enrichment (6-mer frequency, TF over GST control) in the assay with FLI1; 1 fold enrichment (6-mer frequency, TF over GST control) with ELF3; 1.01 fold enrichment (6-mer frequency, TF over GST control) in the assay with ELF5.
With CGAATC, the binding signal in the assay with HSF1 was 1.38 fold enrichment (6-mer frequency, TF over GST control); in the assay with SPIC, 1 fold enrichment (6-mer frequency, TF over GST control); in the assay with ELF3, 1.11 fold enrichment (6-mer frequency, TF over GST control); with CRX it was 1.12 fold enrichment (6-mer frequency, TF over GST control).
Consider CGGTTA, for which the binding signal was 1.05 fold enrichment (6-mer frequency, TF over GST control) with FLI1; 1 fold enrichment (6-mer frequency, TF over GST control) with ELK3; 1 fold enrichment (6-mer frequency, TF over GST control) with ELF3; 1.07 fold enrichment (6-mer frequency, TF over GST control) with ELF5.
Regarding GGCTAA, the binding signal in the assay with ELK3 was 1.02 fold enrichment (6-mer frequency, TF over GST control); in the assay with HSF1, 1.15 fold enrichment (6-mer frequency, TF over GST control); with SPIC, 1.03 fold enrichment (6-mer frequency, TF over GST control); in the assay with CRX, 1.61 fold enrichment (6-mer frequency, TF over GST control).
TCACGG: the binding signal with FLI1 was 1.06 fold enrichment (6-mer frequency, TF over GST control); with ELK3, 1 fold enrichment (6-mer frequency, TF over GST control); in the assay with ELF5, 1.13 fold enrichment (6-mer frequency, TF over GST control).
Take CTAGCG: the binding signal was 1.3 fold enrichment (6-mer frequency, TF over GST control) in the assay with HSF1; 1.03 fold enrichment (6-mer frequency, TF over GST control) in the assay with SPIC; 1.05 fold enrichment (6-mer frequency, TF over GST control) with ELF3; 1.06 fold enrichment (6-mer frequency, TF over GST control) with CRX; 1.07 fold enrichment (6-mer frequency, TF over GST control) in the assay with ELF5.
On to TAGGGC, for which the binding signal with HSF1 is 1.05 fold enrichment (6-mer frequency, TF over GST control); with SPIC, 1.11 fold enrichment (6-mer frequency, TF over GST control); with CRX, 1.22 fold enrichment (6-mer frequency, TF over GST control); with ELF5 it was 1.03 fold enrichment (6-mer frequency, TF over GST control).
In the case of TGGGAA, the binding signal in the assay with ELK3 is 1 fold enrichment (6-mer frequency, TF over GST control); with HSF1, 1.05 fold enrichment (6-mer frequency, TF over GST control); with SPIC, 1.03 fold enrichment (6-mer frequency, TF over GST control); with ELF3, 1.13 fold enrichment (6-mer frequency, TF over GST control); with ELF5 it was 1.15 fold enrichment (6-mer frequency, TF over GST control).
As to AGGATG, the binding signal with FLI1 is 1.07 fold enrichment (6-mer frequency, TF over GST control); with ELF5, 1.23 fold enrichment (6-mer frequency, TF over GST control).
For ATCAAA, the binding signal with ELK3 was 1.08 fold enrichment (6-mer frequency, TF over GST control); in the assay with HSF1 it was 1.1 fold enrichment (6-mer frequency, TF over GST control); with ELF3, 1.04 fold enrichment (6-mer frequency, TF over GST control); with CRX, 1.31 fold enrichment (6-mer frequency, TF over GST control); with ELF5 it was 1.02 fold enrichment (6-mer frequency, TF over GST control).
Take TAGTAG: the binding signal is 1.2 fold enrichment (6-mer frequency, TF over GST control) with HSF1; 1.02 fold enrichment (6-mer frequency, TF over GST control) in the assay with SPIC; 1.1 fold enrichment (6-mer frequency, TF over GST control) in the assay with ELF3; 1.25 fold enrichment (6-mer frequency, TF over GST control) with CRX.
Consider GCGTCT, for which the binding signal with ELK3 is 1.13 fold enrichment (6-mer frequency, TF over GST control); with HSF1, 1.01 fold enrichment (6-mer frequency, TF over GST control); in the assay with SPIC, 1.11 fold enrichment (6-mer frequency, TF over GST control); with ELF3, 1.34 fold enrichment (6-mer frequency, TF over GST control); in the assay with ELF5, 1.08 fold enrichment (6-mer frequency, TF over GST control).
Turning to ACTGGA, the binding signal was 1.01 fold enrichment (6-mer frequency, TF over GST control) in the assay with ELK3; 1.56 fold enrichment (6-mer frequency, TF over GST control) in the assay with HSF1; 1.16 fold enrichment (6-mer frequency, TF over GST control) in the assay with SPIC; 1.1 fold enrichment (6-mer frequency, TF over GST control) with ELF3; 1.19 fold enrichment (6-mer frequency, TF over GST control) with CRX.
Take ACAAGA: the binding signal in the assay with HSF1 is 1 fold enrichment (6-mer frequency, TF over GST control); with SPIC it was 1.06 fold enrichment (6-mer frequency, TF over GST control); with ELF3, 1.1 fold enrichment (6-mer frequency, TF over GST control).
For TAGGAT, the binding signal with ELK3 is 1.03 fold enrichment (6-mer frequency, TF over GST control); with HSF1, 1.35 fold enrichment (6-mer frequency, TF over GST control); with SPIC it was 1.06 fold enrichment (6-mer frequency, TF over GST control); with ELF3, 1.03 fold enrichment (6-mer frequency, TF over GST control); with CRX, 1.81 fold enrichment (6-mer frequency, TF over GST control); in the assay with ELF5, 1.06 fold enrichment (6-mer frequency, TF over GST control).
Consider AAGATC, for which the binding signal is 1.02 fold enrichment (6-mer frequency, TF over GST control) with ELK3; 1.35 fold enrichment (6-mer frequency, TF over GST control) with HSF1; 1.19 fold enrichment (6-mer frequency, TF over GST control) in the assay with SPIC; 1.15 fold enrichment (6-mer frequency, TF over GST control) in the assay with ELF3; 1.37 fold enrichment (6-mer frequency, TF over GST control) with CRX; 1 fold enrichment (6-mer frequency, TF over GST control) with ELF5.
As for CATAAT, the binding signal is 1.37 fold enrichment (6-mer frequency, TF over GST control) with HSF1; 1.24 fold enrichment (6-mer frequency, TF over GST control) with SPIC; 1.01 fold enrichment (6-mer frequency, TF over GST control) in the assay with ELF3; 1.93 fold enrichment (6-mer frequency, TF over GST control) in the assay with CRX.
Take CGAACG: the binding signal was 1.2 fold enrichment (6-mer frequency, TF over GST control) in the assay with HSF1; 1.11 fold enrichment (6-mer frequency, TF over GST control) with SPIC; 1.05 fold enrichment (6-mer frequency, TF over GST control) with ELF3.
Turning to GGTAAA, the binding signal in the assay with ELK3 is 1.04 fold enrichment (6-mer frequency, TF over GST control); with HSF1, 1.04 fold enrichment (6-mer frequency, TF over GST control); with ELF3 it was 1.13 fold enrichment (6-mer frequency, TF over GST control); in the assay with CRX, 1.07 fold enrichment (6-mer frequency, TF over GST control); with ELF5 it was 1.1 fold enrichment (6-mer frequency, TF over GST control).
Regarding TCAAGT, the binding signal with ELK3 is 1.13 fold enrichment (6-mer frequency, TF over GST control); with HSF1, 1.08 fold enrichment (6-mer frequency, TF over GST control); with SPIC it was 1.12 fold enrichment (6-mer frequency, TF over GST control); with ELF3 it was 1.13 fold enrichment (6-mer frequency, TF over GST control); with CRX it was 1.12 fold enrichment (6-mer frequency, TF over GST control).
